From PubChem BioAssay (NCI)
The panel holds about 79,000 compounds, 15% with a hit somewhere; the sample as a whole holds those more often. No stated cut-off is given here; in the data, active means growth inhibition above about 70%; inactive means the rest.

What was measured:
[1] = NCI Yeast Anticancer Drug Screen. Data for the rad50 strain (AID 155);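 further: 0% = growth of vehicle-only cultures of the same strain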; conditions: S. cerevisiae rad50 strain growth inhibition; at 50.0 µM; active compounds read high
Outline: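 Compounds were tested on a yeast strain with an engineered DNA damage repair alteration; the reported value is growth inhibition normalised to vehicle treatment.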

[2] = NCI Yeast Anticancer Drug Screen. Data for the mec2-1 strain (AID 157); conditions: S. cerevisiae mec2-1 strain, at 50.0 µM, active compounds read high
Outline: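 mec2-1 yeast strain, carrying an alteration in DNA damage repair or cell cycle control, was exposed to compounds; growth inhibition was measured relative to vehicle-treated controls.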

[3] = NCI Yeast Anticancer Drug Screen. Data for the sgs1 mgt1 strain (AID 161);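 further: 0% = growth of cultures given vehicle only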; conditions: S. cerevisiae sgs1 mgt1 strain, at 50.0 µM, active compounds read high
Outline: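 Growth of a repair-deficient yeast mutant was monitored after compound treatment and expressed as inhibition relative to vehicle-treated cultures.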

[4] = NCI Yeast Anticancer Drug Screen. Data for the cln2 rad14 strain (AID 165);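 further: 0% = growth equal to vehicle treated cultures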; conditions: S. cerevisiae cln2 rad14 strain, at 50.0 µM, active compounds read high
Outline: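 Yeast carrying cln2 and rad14 alterations (cell cycle control and DNA damage repair) were exposed to compounds. Growth inhibition was measured against vehicle-treated controls.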

[5] = NCI Yeast Anticancer Drug Screen. Data for the bub3 strain (AID 167); conditions: S. cerevisiae bub3 mutant strain, at 50.0 µM, active compounds read high
Outline: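 Growth of a checkpoint-deficient yeast mutant is measured after compound exposure. Values represent inhibition relative to vehicle.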

[6] = NCI Yeast Anticancer Drug Screen. Data for the mlh1 rad18 strain (AID 175); conditions: S. cerevisiae mlh1 rad18 strain growth inhibition; at 50.0 µM; active compounds read high
Outline: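 Growth inhibition of the yeast strain was measured after compound exposure and expressed relative to vehicle-treated controls. The strain carries defined defects in DNA damage repair.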

Measured: growth inhibition

CC(F)(F)C(F)(F)C(=O)CC(=O)C(F)(F)F.CC(F)(F)C(F)(F)C(=O)CC(=O)C(F)(F)F.[Cu]
inactive: [1] -9.15% | [2] -20.4% | [3] -9.75% | [4] -72% | [5] 1.95% | [6] -43.6%

Nc1ccc(C(=O)Nc2ccc(NC(=O)c3ccco3)c(O)c2)cc1
inactive: [1] 2.5% | [2] -11.3% | [3] 31.6% | [4] 13.4% | [5] 20.7% | [6] 10.1%

Brc1cccc(C2SCc3nc4ccccc4n32)c1 (stereo not drawn)
inactive: [1] 33% | [2] 16.9% | [3] 37.2% | [4] 19.9% | [5] 19.2% | [6] 21.4%

CCCCCCCCCCCC1=c2o[nH]c2=C(c2ccccn2)C(=O)C1=O
inactive: [1] -15.2% | [2] -6.6% | [3] 6.5% | [4] -45.5% | [5] 11.4% | [6] -0.75%

O=[N+]([O-])c1cccc(NC(c2ccccc2)S(=O)(=O)O)c1 (stereo not drawn)
inactive: [1] -5.15% | [2] -18.6% | [3] 9.65% | [4] 18.9% | [5] 8.75% | [6] 5.15%

CC1(C)OC(CP(=O)(c2ccccc2)c2ccccc2)C(CP(=O)(c2ccccc2)c2ccccc2)O1 (stereo not drawn)
inactive: [1] 23.1% | [2] 13.1% | [3] 15.4% | [4] 18.2% | [5] -2.2% | [6] 13.2%

CC1CN(C(C)(C)C)CO1 (stereo not drawn)
inactive: [1] -0.3% | [2] -10.4% | [3] -18.6% | [4] 8.3% | [5] -26.5% | [6] -25.6%

CCCCCCCCCCCCCC(=O)Oc1ccc2ccccc2c1
inactive: [1] -4.05% | [2] 3.5% | [3] -3.85% | [4] 5.7% | [5] -10.1% | [6] 8.7%

Cc1ccc2occ(-c3nnc(NC(=O)c4ccccc4)s3)c(=O)c2c1
inactive: [1] -36.2% | [2] -9.75% | [3] -11.7% | [4] -26.6% | [5] -7.35% | [6] -23.2%

COc1ccc(C(c2cc3c(cc2O)OCO3)n2ccnc2)cc1 (stereo not drawn)
inactive: [1] 9.45% | [2] 11.8% | [3] 12.3% | [4] -55.5% | [5] 12.1% | [6] 4.9%

Cc1ccc(C2=Nc3ccccc3SC(c3cccc([N+](=O)[O-])c3)C2)cc1 (stereo not drawn)
inactive: [1] 11.2% | [2] -12.6% | [3] 11.8% | [4] -9.25% | [5] -6.2% | [6] -1.8%

Cn1c(=O)c2ccccc2c2cc(Br)ccc21
inactive: [1] 41.1% | [2] 6.05% | [3] 4.15% | [4] -14.8% | [5] 7.8% | [6] 20.6%

CC1=C(c2cc(C(=O)Nc3cccc(Cl)c3)nc(NC#N)n2)Sc2ccccc2N1
inactive: [1] 25.6% | [2] 0.9% | [3] -0.7% | [4] 16.4% | [5] 4.75% | [6] 33.5%

CN(C)c1nc(=O)c2ccccc2o1
inactive: [1] -41% | [2] -14.1% | [3] -28.4% | [4] -36.5% | [5] -7.75% | [6] -5.05%

COCCCn1cnn2c(=O)c3ccccc3nc2c1=O
inactive: [1] -12% | [2] 2.85% | [3] 23.8% | [4] 12.4% | [5] 21.3% | [6] 6.25%

CC(=O)C1(C)SC(N(c2ccccc2)c2ccccc2)=NC1=O (stereo not drawn)
inactive: [1] -1.2% | [2] -4.4% | [3] -4.05% | [4] 2.4% | [5] 9.05% | [6] -0.6%

O=C(c1ccc(OC(=O)c2ccccc2O)cc1)c1ccc(OC(=O)c2ccccc2O)cc1
inactive: [1] 27.6% | [2] 6.75% | [3] 29.3% | [4] -100% | [5] 8.3% | [6] 15.9%

C[N+]1(C)CCCC1
inactive: [1] 24.5% | [2] 5.5% | [3] 24.2% | [4] 7.6% | [5] 35.5% | [6] 16.1%

CCc1cccc(CC)c1NC1=CC(=O)C(=O)c2ccccc21
inactive: [1] 22.4% | [2] 11.4% | [3] 10% | [4] 18.8% | [5] 34.2% | [6] 18.2%

O=c1ccc2ccc(O)cc2o1
inactive: [1] -1.45% | [2] -6.7% | [3] 0.9% | [4] 2.05% | [5] -4.65% | [6] -11.8%

O=C(NC(=O)c1c(F)cccc1F)Nc1ccc(OCc2ccccc2)cc1
inactive: [1] 24.4% | [2] 0.15% | [3] 5.45% | [4] 9% | [5] -4.15% | [6] 21.4%

NCOC(=O)Cc1ccc(Br)cc1
inactive: [1] 14.8% | [2] 6.65% | [3] -0.35% | [4] -2.55% | [5] 4.15% | [6] 18.6%

COC(=O)/C=C/c1cc(OC)c2c(c1)C(C(=O)OC)C(c1ccc(O)c(OC)c1)O2 (stereo not drawn)
inactive: [1] -2.75% | [2] 7.6% | [3] -38.4% | [4] -17.6% | [5] -23.8% | [6] -8.95%

CCOC(OCC)n1ncnc1NC(=S)NCc1ccccc1
inactive: [1] -15.4% | [2] -23.6% | [3] 3.75% | [4] -2.7% | [5] -5.85% | [6] -11.2%

COC(=O)NC(CI)c1ccccc1 (stereo not drawn)
inactive: [1] 14.7% | [2] -5.8% | [3] 7.55% | [4] 8.85% | [5] -6.35% | [6] 23.9%

Oc1ccc(Cl)cc1C=Nc1cnc2ccccc2c1
inactive: [1] -14.6% | [2] 24.9% | [3] 1.95% | [4] -10.9% | [5] 9.1% | [6] 17.4%

Cc1ccc(OCC2OC(n3cnc4nc(Nc5ccc(Cl)c(Cl)c5)nc(Cl)c43)CC2Oc2ccc(C)cc2)cc1 (stereo not drawn)
inactive: [1] 6.9% | [2] 10.8% | [3] -40.2% | [4] 14.1% | [5] -20.3% | [6] -33%

C/C=C1/CC(C)C(C)(O)C(=O)OCC2C(O)CN3CCC(OC1=O)C23 (stereo not drawn)
inactive: [1] 12.4% | [2] -2.3% | [3] -15.5% | [4] -10.3% | [5] -3.85% | [6] -43.6%

COC(=O)n1sc(SC)nc1=N
inactive: [1] 3.75% | [2] -3.95% | [3] -8.9% | [4] -14.3% | [5] -17.1% | [6] 3.55%

COc1ccc(NC(=O)Oc2ccc(C#N)cc2)cc1
inactive: [1] -1.3% | [2] -16.1% | [3] 5.5% | [4] 8.3% | [5] 10.4% | [6] -1.55%

S=c1cc(S)sc2c1c(=S)sc1nc3ccccn3c(=S)c12
inactive: [1] -2.35% | [2] 28.6% | [3] 35.3% | [4] 18% | [5] 24.6% | [6] 45%

O=C(CCN1CCOCC1)Nc1ccc(F)cc1F
inactive: [1] -18.8% | [2] 3.35% | [3] -3.15% | [4] 7.25% | [5] -36.5% | [6] -6.1%

O=C(Cc1cc2ccccc2[nH]c1=O)Nc1ccccc1
inactive: [1] 9.55% | [2] -7.2% | [3] 6.75% | [4] -27% | [5] -2.2% | [6] -5.55%

NC(=S)SCCC(=O)N1CCCC1
inactive: [1] -1.25% | [2] -10.1% | [3] -9.55% | [4] -19.6% | [5] -7.35% | [6] -1.7%

N#CCCN1C(=O)C2(CCC#N)CCCCC2(O)N=C1c1ccccc1 (stereo not drawn)
inactive: [1] -7.35% | [2] 6.15% | [3] 16.5% | [4] -0.5% | [5] 15.2% | [6] 7.7%

Cc1ccc(N=Nc2ccc(C)cc2NC(=O)c2ccc(Cl)cc2)cc1
inactive: [1] -3.15% | [2] 10.2% | [3] 17.1% | [4] -7.8% | [5] 32.3% | [6] 8.85%

CC(CO)(CO)CN1CCCCC1
inactive: [1] -2.25% | [2] 5.2% | [3] -1.85% | [4] -36.5% | [5] -12.4% | [6] 1.8%

NC(=O)NC(c1ccc(O)cc1)c1cc2c(cc1O)OCO2 (stereo not drawn)
inactive: [1] -4% | [2] 1.9% | [3] -11.8% | [4] -36.8% | [5] 5.75% | [6] -0.55%
